For some assays here: Results with a measured potency or affinity are listed apart.
Legend:
Design in all cases: scale not given: direction of the effect not stated beside the values
[1] = target: Protein translocase subunit SecA (Escherichia coli (strain K12)) (UniProt P10408); test: Assay to Identify E. coli SecA ATPase Inhibitors; assay type: functional; conditions: 30 µM
[2] = target: T1, Ubiquitin-activating enzyme e1, putative (Leishmania donovani (strain BPK282A1)) (UniProt E9BSI1); test: Leishmania donovani Ubiquitin Activating Enzyme (LdE1); assay type: functional; conditions: 30 µM
T1 sequence (whole entry): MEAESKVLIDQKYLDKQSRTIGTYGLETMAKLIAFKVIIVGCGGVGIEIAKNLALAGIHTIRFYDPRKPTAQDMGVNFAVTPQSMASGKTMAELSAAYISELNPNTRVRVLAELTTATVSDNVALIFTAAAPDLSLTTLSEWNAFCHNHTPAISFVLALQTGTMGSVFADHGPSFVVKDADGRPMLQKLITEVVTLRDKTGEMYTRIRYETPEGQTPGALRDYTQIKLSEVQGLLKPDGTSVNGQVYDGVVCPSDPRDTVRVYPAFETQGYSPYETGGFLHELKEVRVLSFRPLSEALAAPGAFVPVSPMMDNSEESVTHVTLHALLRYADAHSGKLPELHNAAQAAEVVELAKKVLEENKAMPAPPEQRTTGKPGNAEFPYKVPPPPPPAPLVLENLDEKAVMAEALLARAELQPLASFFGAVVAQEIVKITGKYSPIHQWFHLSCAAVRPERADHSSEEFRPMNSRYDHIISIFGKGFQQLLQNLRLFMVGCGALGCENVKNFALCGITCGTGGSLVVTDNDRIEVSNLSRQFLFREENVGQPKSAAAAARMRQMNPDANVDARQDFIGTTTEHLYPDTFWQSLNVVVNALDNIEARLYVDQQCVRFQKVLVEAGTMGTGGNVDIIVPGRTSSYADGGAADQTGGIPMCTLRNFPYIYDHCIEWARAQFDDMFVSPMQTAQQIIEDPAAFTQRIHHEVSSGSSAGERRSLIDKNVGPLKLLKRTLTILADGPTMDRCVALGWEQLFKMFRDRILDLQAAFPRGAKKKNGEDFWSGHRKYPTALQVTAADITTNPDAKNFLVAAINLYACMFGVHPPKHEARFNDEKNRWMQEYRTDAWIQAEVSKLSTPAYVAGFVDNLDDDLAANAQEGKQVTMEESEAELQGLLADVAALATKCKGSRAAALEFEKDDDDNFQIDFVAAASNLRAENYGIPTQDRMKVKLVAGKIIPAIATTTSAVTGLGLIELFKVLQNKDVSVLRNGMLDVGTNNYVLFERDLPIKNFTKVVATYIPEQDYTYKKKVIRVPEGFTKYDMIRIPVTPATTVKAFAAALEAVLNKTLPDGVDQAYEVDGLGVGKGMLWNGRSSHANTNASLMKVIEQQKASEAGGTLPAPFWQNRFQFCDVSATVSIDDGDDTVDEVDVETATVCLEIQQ

[3] = target: AMP-activated protein kinase, AMPK (Homo sapiens) (UniProt P54646+O43741+P54619+Q9UGJ0+Q9Y478+Q13131+Q9UGI9); test: AMP-dependent Kinase enzyme assay. An in vitro enzyme assay that detects ADP turnover that is directly proportional to AMPK activity. This uses naive AMPK that is activated during the assay with MK-8722; assay type: functional; conditions: 30 µM
[4] = target: Sialic acid-binding Ig-like lectin 9 (Homo sapiens) (UniProt Q9Y336); test: Hs-Siglec9 ALPHAscreen SOP 20170721; conditions: 10 µM
Trypanosoma cruzi = test: Trypanosoma cruzi phosphomannomutase and mannose-1-phosphate guanylyltransferase assay; assay type: functional; conditions: 10 µM
[5] = target: T2, Arginase-2, mitochondrial (Homo sapiens) (UniProt P78540); test: in vitro enzyme assay to detect the production of urea directly proportional to the activity of Arginase II; assay type: functional; conditions: 33.3 µM; also: in the data most compounds retested in dose-response had high values
T2 sequence (whole entry): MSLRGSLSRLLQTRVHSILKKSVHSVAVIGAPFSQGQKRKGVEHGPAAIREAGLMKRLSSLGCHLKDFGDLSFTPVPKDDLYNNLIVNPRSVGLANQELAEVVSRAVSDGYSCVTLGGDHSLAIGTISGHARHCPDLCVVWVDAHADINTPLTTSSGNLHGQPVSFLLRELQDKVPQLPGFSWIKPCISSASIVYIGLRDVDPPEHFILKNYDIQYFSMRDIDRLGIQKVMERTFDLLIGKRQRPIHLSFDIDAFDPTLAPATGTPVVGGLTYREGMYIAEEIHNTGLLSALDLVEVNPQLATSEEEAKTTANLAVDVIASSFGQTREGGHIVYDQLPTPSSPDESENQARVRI

[6] = target: T3, Proteasome subunit beta (Trypanosoma cruzi) (UniProt O96673); test: Trypanosoma cruzi proteasome chymotrypsin-like activity (TcProtChymo) assay.; also: in the data most compounds retested in dose-response had high values; assay type: functional; conditions: 9.37 µM
T3 sequence (whole entry): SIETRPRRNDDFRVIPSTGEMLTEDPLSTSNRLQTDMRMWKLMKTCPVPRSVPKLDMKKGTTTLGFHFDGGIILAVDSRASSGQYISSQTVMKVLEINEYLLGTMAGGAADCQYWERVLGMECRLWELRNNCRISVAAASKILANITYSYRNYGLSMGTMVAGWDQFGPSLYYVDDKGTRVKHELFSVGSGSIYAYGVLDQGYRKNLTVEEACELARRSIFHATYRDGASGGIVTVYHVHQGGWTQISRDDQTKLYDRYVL

Homo sapiens = species on record: Homo sapiens; test: To identify inhibition of the IFN signalling (Jak-Stat) pathway via expression of an eGFP reporter gene under the control of an IFN-stimulated response element (ISRE) containing MxA promoter.; assay type: functional; conditions: 30 µM
[7] = target: T4, Tyrosyl-tRNA synthetase, putative (Trypanosoma cruzi (strain CL Brener)) (UniProt Q4DSP6); test: Trypanosoma cruzi tyrosyl tRNA synthetase (TcYRS) _High Tyrosine SOP; assay type: functional; conditions: 30 µM; also: in the data most compounds retested in dose-response had high values
T4 sequence (whole entry): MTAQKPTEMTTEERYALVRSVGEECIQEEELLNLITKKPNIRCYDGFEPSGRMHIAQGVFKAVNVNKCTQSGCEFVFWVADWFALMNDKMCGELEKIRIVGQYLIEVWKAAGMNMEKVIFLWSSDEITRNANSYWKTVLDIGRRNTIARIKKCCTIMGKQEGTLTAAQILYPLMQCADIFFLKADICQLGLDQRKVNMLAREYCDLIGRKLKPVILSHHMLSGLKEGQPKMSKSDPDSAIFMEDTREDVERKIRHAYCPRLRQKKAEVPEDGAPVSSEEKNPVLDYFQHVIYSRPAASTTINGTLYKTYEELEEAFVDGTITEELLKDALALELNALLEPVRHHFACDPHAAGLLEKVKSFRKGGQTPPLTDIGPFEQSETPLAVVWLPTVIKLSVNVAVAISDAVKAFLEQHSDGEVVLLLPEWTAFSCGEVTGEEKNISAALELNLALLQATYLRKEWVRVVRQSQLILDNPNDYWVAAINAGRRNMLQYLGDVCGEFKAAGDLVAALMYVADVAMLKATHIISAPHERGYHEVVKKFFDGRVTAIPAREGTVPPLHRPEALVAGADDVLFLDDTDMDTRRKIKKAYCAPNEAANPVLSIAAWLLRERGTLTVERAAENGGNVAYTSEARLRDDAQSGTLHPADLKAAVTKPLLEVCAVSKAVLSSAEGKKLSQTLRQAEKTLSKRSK

[8] = target: T4, Tyrosyl-tRNA synthetase, putative (Trypanosoma cruzi (strain CL Brener)); test: Trypanosoma cruzi tyrosyl tRNA synthetase (TcYRS) SOP; assay type: functional; conditions: 30 µM
[9] = target: Chromo domain-containing protein 1 (Saccharomyces cerevisiae (strain ATCC 204508 / S288c) (Baker's yeast)) (UniProt P32657); test: ScCHD-1 Enzyme Inhibition Assay; assay type: functional; conditions: 30 µM; also: in the data most compounds retested in dose-response had high values
Sequence of Chromo domain-containing protein 1 (Saccharomyces cerevisiae (strain ATCC 204508 / S288c) (Baker's yeast)) (P32657 whole entry, the tested form may be a part): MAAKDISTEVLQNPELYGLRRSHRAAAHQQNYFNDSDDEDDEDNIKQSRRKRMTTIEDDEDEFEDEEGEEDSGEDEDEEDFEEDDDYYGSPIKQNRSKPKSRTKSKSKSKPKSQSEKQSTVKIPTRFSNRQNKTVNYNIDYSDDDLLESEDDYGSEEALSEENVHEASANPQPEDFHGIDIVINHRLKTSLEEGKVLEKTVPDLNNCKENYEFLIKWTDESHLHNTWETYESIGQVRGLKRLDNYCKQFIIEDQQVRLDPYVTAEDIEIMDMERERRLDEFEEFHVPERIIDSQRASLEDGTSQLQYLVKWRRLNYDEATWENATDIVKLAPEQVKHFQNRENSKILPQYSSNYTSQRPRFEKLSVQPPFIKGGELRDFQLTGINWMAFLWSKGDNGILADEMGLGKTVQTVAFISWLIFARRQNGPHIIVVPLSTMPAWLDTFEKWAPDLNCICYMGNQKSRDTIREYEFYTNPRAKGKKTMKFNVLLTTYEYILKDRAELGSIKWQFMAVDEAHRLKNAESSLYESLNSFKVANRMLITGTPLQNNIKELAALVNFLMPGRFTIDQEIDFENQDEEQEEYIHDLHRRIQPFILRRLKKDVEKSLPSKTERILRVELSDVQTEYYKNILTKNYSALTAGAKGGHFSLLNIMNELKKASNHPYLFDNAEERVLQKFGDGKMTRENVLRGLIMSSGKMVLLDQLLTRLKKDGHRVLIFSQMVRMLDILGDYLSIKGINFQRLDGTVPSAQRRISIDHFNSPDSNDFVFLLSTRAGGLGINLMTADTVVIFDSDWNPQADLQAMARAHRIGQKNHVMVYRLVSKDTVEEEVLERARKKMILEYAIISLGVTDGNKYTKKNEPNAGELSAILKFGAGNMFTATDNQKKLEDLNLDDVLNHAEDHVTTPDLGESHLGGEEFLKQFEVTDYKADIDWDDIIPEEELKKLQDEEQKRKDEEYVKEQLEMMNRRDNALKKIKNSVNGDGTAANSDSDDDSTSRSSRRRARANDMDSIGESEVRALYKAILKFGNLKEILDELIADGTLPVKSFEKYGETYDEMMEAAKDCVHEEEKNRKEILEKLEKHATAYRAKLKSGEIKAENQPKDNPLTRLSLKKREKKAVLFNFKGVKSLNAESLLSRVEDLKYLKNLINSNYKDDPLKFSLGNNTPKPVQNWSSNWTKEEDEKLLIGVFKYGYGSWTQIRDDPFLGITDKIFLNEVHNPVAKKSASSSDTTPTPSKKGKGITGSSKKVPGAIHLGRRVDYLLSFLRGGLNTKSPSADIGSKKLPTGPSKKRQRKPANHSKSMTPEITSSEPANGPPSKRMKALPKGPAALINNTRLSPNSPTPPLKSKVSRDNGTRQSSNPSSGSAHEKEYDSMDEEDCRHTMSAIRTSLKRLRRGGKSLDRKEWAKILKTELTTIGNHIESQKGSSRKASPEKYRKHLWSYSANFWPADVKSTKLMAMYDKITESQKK

Sequence of Protein translocase subunit SecA (Escherichia coli (strain K12)) (P10408 whole entry): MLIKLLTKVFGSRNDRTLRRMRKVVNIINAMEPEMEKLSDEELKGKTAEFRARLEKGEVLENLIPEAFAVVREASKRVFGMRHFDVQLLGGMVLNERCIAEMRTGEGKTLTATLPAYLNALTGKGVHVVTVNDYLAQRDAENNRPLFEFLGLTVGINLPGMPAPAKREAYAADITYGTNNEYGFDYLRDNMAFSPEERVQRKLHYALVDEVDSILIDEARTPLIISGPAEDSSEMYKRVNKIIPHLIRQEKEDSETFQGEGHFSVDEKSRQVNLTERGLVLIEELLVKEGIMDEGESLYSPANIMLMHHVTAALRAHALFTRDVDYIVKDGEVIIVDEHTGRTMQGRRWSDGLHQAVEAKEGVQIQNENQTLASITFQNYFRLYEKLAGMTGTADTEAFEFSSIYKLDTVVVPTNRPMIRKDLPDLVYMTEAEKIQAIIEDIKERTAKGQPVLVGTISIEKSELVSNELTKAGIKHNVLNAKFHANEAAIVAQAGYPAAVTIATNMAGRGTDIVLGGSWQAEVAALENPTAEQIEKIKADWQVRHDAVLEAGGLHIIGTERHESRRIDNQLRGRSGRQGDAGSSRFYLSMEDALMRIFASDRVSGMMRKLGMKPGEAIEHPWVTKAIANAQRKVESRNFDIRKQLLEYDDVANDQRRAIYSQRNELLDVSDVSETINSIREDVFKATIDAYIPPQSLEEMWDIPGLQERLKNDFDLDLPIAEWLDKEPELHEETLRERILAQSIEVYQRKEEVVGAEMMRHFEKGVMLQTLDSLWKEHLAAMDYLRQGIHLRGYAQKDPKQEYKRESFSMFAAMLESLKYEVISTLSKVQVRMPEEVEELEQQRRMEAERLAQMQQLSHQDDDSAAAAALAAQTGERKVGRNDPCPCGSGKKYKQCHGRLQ
Sequence of Sialic acid-binding Ig-like lectin 9 (Homo sapiens) (Q9Y336 whole entry): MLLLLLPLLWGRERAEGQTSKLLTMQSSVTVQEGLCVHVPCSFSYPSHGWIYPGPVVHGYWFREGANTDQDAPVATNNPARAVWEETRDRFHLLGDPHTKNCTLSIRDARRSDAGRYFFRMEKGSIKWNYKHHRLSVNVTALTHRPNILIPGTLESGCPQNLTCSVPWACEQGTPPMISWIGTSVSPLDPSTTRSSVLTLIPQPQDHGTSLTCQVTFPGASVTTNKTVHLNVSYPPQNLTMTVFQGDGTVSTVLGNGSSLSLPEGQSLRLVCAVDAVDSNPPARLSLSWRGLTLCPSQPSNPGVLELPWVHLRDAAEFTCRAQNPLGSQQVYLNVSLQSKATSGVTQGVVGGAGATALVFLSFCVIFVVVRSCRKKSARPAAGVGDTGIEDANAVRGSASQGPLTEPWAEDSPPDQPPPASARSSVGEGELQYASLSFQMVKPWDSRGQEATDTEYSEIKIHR

Row | SMILES | Percent Effect [1] | Percent Effect [2] | Percent Effect [3] | Percent Effect [4] | Percent Effect (Trypanosoma cruzi) | Percent Effect [5] | Percent Effect [6] | Percent Effect (Homo sapiens) | Percent Effect [7] | Percent Effect [8] | Percent Effect [9]
1 | COCc1ccccc1CNc1cc(N2CCCC2CO)ncn1 (configuration not stated) | -4.86% | 18.2% | -4.12% | 3.3% | -2.43% | 1.07% | 11.7% | 7.92% | 5.83% | 19.5% | -6.07%
2 | Cc1nc(Cn2nc(C3CCNCC3)n(Cc3ccccc3)c2=O)no1 | -0.936% | 5.41% | 0.118% | 2.54% | -4.25% | -4.29% | 12.1% | 26.5% | 3.7% | 4.88% | -4.29%
3 | CNc1cc2c(nn1)CCN(C(=O)c1cccc3c1OCO3)C2 | -5.03% | 5.2% | -9.97% | 7.76% | 3.75% | 2.49% | -5.07% | -5.98% | 4.85% | 7.32% | -2.55%
4 | Cc1ccc(CCC(=O)N(C)CCN2CCOCC2)c(C)c1 | -0.772% | -5.26% | 4.45% | 4.55% | -0.487% | -7.1% | 17% | -17.1% | 6.38% | 5.2% | 4.92%
5 | Cc1cc(C)cc(N(C)S(=O)(=O)c2cc(C(=O)O)cs2)c1 | -3.42% | 5.41% | -10.8% | 15.8% | 5.57% | -5.21% | 0% | 12.5% | -1.48% | 3.7% | -4.94%
6 | CC(=O)NCC(=O)N1Cc2nccn2CC(CN2CCCC2)C1 (configuration not stated) | -4.42% | 5.41% | 1.1% | -2.08% | -5.77% | 0.955% | 19.6% | 5.21% | 6.49% | 10.3% | -0.00691%
7 | O=C(c1ccc[nH]1)N1CCN(CC2CCOc3ccccc3C2)CC1 (configuration not stated) | -7.81% | 1.39% | -3.67% | 14.8% | 1.07% | -1.77% | 4.04% | -2.27% | 3.16% | -7.69% | -1%
8 | CC(NC(=O)NCCCn1cncn1)c1ccc2c(c1)OCCO2 (configuration not stated) | -1.3% | 18.9% | -2.43% | 0.133% | -3.81% | -1.66% | 14.2% | 6.17% | 2.97% | 15.8% | -2.48%
9 | O=C(CN1CCOC(Cn2cccn2)C1)NCCc1ccc(F)cc1 (configuration not stated) | -2.6% | 2.7% | -6.61% | -1.28% | -3.25% | -0.554% | 7.18% | 5.31% | -0.99% | 1.22% | 13.8%
10 | COc1ccc(CNCC2CC2)cc1F | -3.45% | 0% | 3.06% | 6.66% | 1.56% | -1.67% | 3.47% | -5.14% | 4.95% | 3.66% | -2.56%
11 | Cn1cccc1C(=O)N1CCc2ncnc(N3CCCC3)c2CC1 | -4.32% | 5.33% | 8.28% | 2.39% | 4.13% | -4.43% | -0.264% | 8.45% | 5.32% | 11.5% | -2.07%
12 | CCCc1n[nH]c(C2CN(Cc3nnc(C4CC4)o3)CCO2)n1 (configuration not stated) | -3.64% | 5.06% | -4.65% | 2.18% | 4.25% | -1.9% | -0.409% | 3.77% | 3.45% | 8.86% | -0.679%
13 | CCC(=O)N(C)C1CCN(Cc2ncc(C)c(OC)c2C)CC1 | -5.54% | 18.2% | -1.36% | -0.124% | 2.25% | 2.13% | 18.9% | 16.3% | 5.83% | 19.5% | -7.08%
14 | O=C(CCNS(=O)(=O)c1ccc2c(c1)CCCC2)NCc1ccoc1 | -5% | 5.33% | 8.4% | 5.02% | -2.43% | -2.08% | 8.37% | 14.2% | 4.92% | 11.1% | -6.46%
15 | O=C(c1ccncc1F)N1CCN(CC2CC2)c2ncccc2C1 | -8.25% | -1.33% | 4.65% | -2.72% | -9.63% | -14.6% | 10.2% | -11% | -6.35% | -10.3% | -9.4%
16 | CCN1CCN(C2CCN(Cc3nnc(C(C)(C)C)o3)CC2)C1=O | -4.08% | 13% | 7.53% | -0.00786% | 0.686% | 1.05% | 10.3% | 4.76% | 7.62% | 14.1% | -21.7%
17 | Cc1nc(N2CCOCC2)nc2c1CN(C(=O)Cc1ccccn1)CC2 | 1.23% | 0% | 3.27% | 5.25% | 0.688% | 4.14% | 2.66% | -4.9% | 3.23% | -1.24% | 0.916%
18 | CCCNC(=O)Cn1nc(C(C)C)c2cnn(C(C)(C)C)c2c1=O | -3.37% | 5.48% | -13.9% | 4.27% | -0.392% | 2.27% | 16.1% | 5.42% | 8.6% | 15% | -5.95%
19 | CC(NC(=O)NCCCNS(C)(=O)=O)c1ccncc1 (configuration not stated) | -4.34% | 6.33% | 4.73% | 0.18% | -2.97% | -1.5% | 8.4% | -9.13% | 12.5% | 17.7% | -4.71%
20 | O=C1CC(c2cccnc2)c2c(c(C(=O)O)cn2-c2ccccc2)N1 (configuration not stated) | -3.57% | 6.67% | -32.4% | -0.792% | -3.14% | 6.16% | 14.6% | 11.4% | 3.17% | 10.3% | -8.81%
21 | CC(C)(CO)NC(=O)C1CCC(=O)N(Cc2ccc(Cl)cc2)C1 (configuration not stated) | -3.58% | 1.39% | 10.2% | 1.15% | -1.26% | -3.09% | 2.81% | -9.87% | -3.16% | 0% | 0.1%
22 | CC(C)(C)c1cc(CN2CC[C@@H](NC(=O)c3cccnc3)[C@H](O)C2)n[nH]1 | -3.5% | 1.39% | -10.7% | 10.3% | 4.37% | 17.7% | 6.49% | 15.6% | 3.16% | 12.8% | -6.81%

— ChEMBL document CHEMBL3988442, “University of Dundee, Small-Polar-MMV Screening Library” (2021)
